# A number with no mark means an inactive call.
# Legend:
# [1] = test system: Falciformispora senegalensis CBS197.79; test: growth relative to untreated control; higher = less inhibition, active = 20 or less
# In short: (§1)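 In 96-well plates, suspended hyphal fragments of M. mycetomatis MM55 or F. senegalensis CBS197.79 were exposed to compound at 100 or 25 µM for 7 days at 37 °C. The suspension medium was colourless RPMI 1640 with L-glutamine and MOPS, adjusted to 68–72% transmission at 660 nm. Viability was measured with MTS (2 h, 490 nm) or resazurin (600 nm). Growth means metabolic activity compared with the untreated growth control after blank correction of both with medium plus dye.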
# [2] = test system: Madurella mycetomatis MM55; test: as above
# In short: as §1
Compound,growth ([1]; 25 µM),growth ([1]; 100 µM),growth ([2]; 25 µM),growth ([2]; 100 µM)
CCCCOC(=O)c1c(C)cnc2ccccc12,90.5%,98.7%,86.7%,141%
C=CC(C)(C)C1=C(O)C(=O)c2ccccc2C1=O,103%,101%,98.8%,164%
COC(=O)[C@@]1(c2ccc(C)cc2)C[C@H]1CN1CCC(O)(c2ccccc2)CC1,95.2%,97.4%,77.2%,72.2%
COc1ccc(CCN(C)CCCC(C#N)(c2ccc(OC)c(OC)c2)C(C)C)cc1OC (stereo not drawn),110%,98.5%,76.9%,98.8%
Cc1cc(C)c(Nc2ccnc(Nc3ccc(C#N)cc3)n2)c(C)c1,103%,99.4%,92.4%,86.6%
CCSc1ccc2c(c1)N(CCCN1CCN(C)CC1)c1ccccc1S2,7.2% (active),11.7% (active),3.68% (active),3.76% (active)
O=C(O)c1ccc2c(c1)nc(Nc1cccc(Cl)c1)c1ccncc12,97.2%,97.3%,125%,78.1%
Cc1cc(Cl)ccc1NC(=S)N(C)C,98.6%,88.2%,106%,147%
CC(C)Nc1ncc2nc(Nc3cc(C(F)(F)F)cc(C(F)(F)F)c3)n(C3CCNCC3)c2n1,104%,107%,104%,64.5%
CNC(=O)c1cc(Oc2ccc(NC(=O)Nc3ccc(Cl)c(C(F)(F)F)c3)c(F)c2)ccn1,109%,101%,69.9%,74.4%
CN(C)CCn1cnc2sc3c(c2c1=O)CCC(NCc1cccc(Cl)c1)C3 (stereo not drawn),94.3%,21%,36.1%,5.28% (active)
CC(=O)[C@@]1(O)CC[C@H]2[C@H]3CCC4=CC(=O)CC[C@@]4(C)[C@H]3CC[C@@]21C,92.2%,106%,80.2%,83.8%
C=CC(=O)Nc1cc(Nc2nccc(-c3cn(C)c4ccccc34)n2)c(OC)cc1N(C)CCN(C)C,7.88% (active),12.6% (active),3.84% (active),2.43% (active)
COC(=O)N[C@H](C(=O)N[C@@H](Cc1ccccc1)[C@@H](O)CN(Cc1ccc(-c2ccccn2)cc1)NC(=O)[C@@H](NC(=O)OC)C(C)(C)C)C(C)(C)C,114%,108%,88.9%,105%
Cc1c(-c2ccc(-c3ccccc3F)cc2)nc2ccc(F)cc2c1C(=O)O,103%,98.6%,115%,83.3%
c1ccc(CCc2nc3cccnc3n2C2CCN(C3CCN(Cc4ccccc4)CC3)CC2)cc1,86.3%,49.8%,63.2%,5.59% (active)
CCCCCCO[C@@H](C)c1cccc(-c2csc(NC(=O)c3cc(Cl)c(/C=C(\C)C(=O)O)c(Cl)c3)n2)c1OC,80%,105%,81%,85.9%
Cc1nc2ccccn2c1C1(O)C(=O)Nc2c(Cl)cc(Cl)cc21 (stereo not drawn),101%,118%,99.3%,111%
COc1cccc2c1C(=O)c1c(O)c3c(c(O)c1C2=O)C[C@@](O)(C(=O)CO)C[C@@H]3O[C@H]1C[C@H](N)[C@H](O)[C@H](C)O1,94.8%,96.3%,116%,72.5%

Compound,growth ([1]; 25 µM),growth ([1]; 100 µM),growth ([2]; 25 µM),growth ([2]; 100 µM)
CC(C)(C)Nc1ncc2nc(Nc3cc(Cl)cc(C(F)(F)F)c3)n([C@H]3C[C@H](N)C3)c2n1,50.9%,11.3% (active),7.82% (active),5.73% (active)
CC(C)C(=O)OCC(=O)[C@@]12OC(C3CCCCC3)O[C@@H]1C[C@H]1[C@@H]3CCC4=CC(=O)C=C[C@]4(C)[C@H]3[C@@H](O)C[C@@]12C (stereo partly drawn),109%,105%,75.3%,90.7%
CS(=O)(=O)c1ccc(-c2cnn3c2NC(c2cccc(S(=O)(=O)C4CC4)c2)CC3)cc1 (stereo not drawn),72.5%,88.1%,97.1%,82.5%
CC(C)CC(NC(=O)N1CCOCC1)C(=O)NC(/C=C/S(=O)(=O)c1ccccc1)CCc1ccccc1 (stereo not drawn),90.8%,93.9%,86.4%,96.5%
Cn1nc(C(=O)Nc2ccc(F)c(Cl)c2)c2c1-c1ccccc1S(=O)(=O)C2,99.8%,117%,86.8%,104%
CN1CCC[C@@H]1CCO[C@](C)(c1ccccc1)c1ccc(Cl)cc1,17.9% (active),13.7% (active),11.1% (active),4.37% (active)
N#CC[C@H](C1CCCC1)n1cc(-c2ncnc3[nH]ccc23)cn1,110%,103%,76.6%,92.4%
CCC(CC)COC(=O)[C@H](C)NP(=O)(OC[C@H]1O[C@@](C#N)(c2ccc3c(N)ncnn23)[C@H](O)[C@@H]1O)Oc1ccccc1 (stereo partly drawn),109%,96.3%,95.1%,85.7%
CC(C)C[C@H](NC(=O)[C@@H](NC(=O)c1cccc(-c2ccccc2)n1)[C@@H](C)O)B(O)O,102%,99%,99.4%,88.5%
O=c1c(Cl)c(OCc2ccc(Cl)nc2)cnn1-c1ccc(Cl)c(Cl)c1,92.2%,103%,61.7%,62.1%
Cc1nn(C)c(Oc2ccccc2)c1C=NOCc1ccc(C(=O)OC(C)(C)C)cc1,95%,89%,83.5%,102%
CC(C)OC(=O)[C@H](C)N[P@](=O)(OC[C@H]1O[C@@H](n2ccc(=O)[nH]c2=O)[C@](C)(F)[C@@H]1O)Oc1ccccc1,112%,108%,94.5%,85.7%
COc1cccc(OC2CCN(C(=O)c3cc(C(C)(C)C)nn3Cc3ccccc3)CC2)c1,82.9%,93.8%,87.4%,118%
Fc1cccc(-c2ccc3c(c2)CC(NCc2c[nH]c4cnccc24)C3)c1 (stereo not drawn),6.11% (active),14.3% (active),5.29% (active),5.16% (active)
COc1cccc2c1CCCC2CCCN1CCN(C2CCCCC2)CC1 (stereo not drawn),101%,103%,75.4%,68.7%
Cc1cccnc1Nc1cn2cc(-c3ccnc(OC(C)C)n3)ccc2n1,101%,91%,36.1%,6.2% (active)
O=C(OI(OC(=O)C(F)(F)F)c1ccccc1)C(F)(F)F,97.9%,93%,89.9%,182%
CC(C)Nc1ncc2nc(Nc3cc(F)cc(Cl)c3)n(C3CCNCC3)c2n1,101%,99.6%,91.1%,94.2%
